Most compounds without a hit are left out; they make up all but 1.6% or so of the library.
KCNQ2 enhance – potentiators of rat KCNQ2 potassium channel; actives 0.54% (n = 310,000); Potassium voltage-gated channel subfamily KQT member 2 (Rattus norvegicus), O88943; B-score at 10 µM; CHO-K1 KCNQ2, FluxOR thallium flux fluorescence; active compounds read high; AID 2239, 2010;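 active = fluorescence ratio B-score at least 3 SD of library B-scores, with initial fluorescence B-score within 3 of them, cut at about 5.3 in these data; same plate scores as AID 2156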;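 also: B-score of peak minus minimum over baseline fluorescence ratio after K+ and Tl+ stimulus; positive B-score means potentiation of KCNQ2 with more thallium influx and brighter signal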
KCNQ2 inh – rat KCNQ2 potassium channel inhibitors, primary screen, cell-based, CHO-K1, FluxOR thallium flux, B-score; Potassium voltage-gated channel subfamily KQT member 2 (Rattus norvegicus), O88943; B-score at 10 µM; 20 min; active compounds read low; actives 1.1% (n = 310,000);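 active = fluorescence ratio B-score at most minus 3 library SDs, with starting brightness B-score within 2 library SDs, cut at about -5.5 in these data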
Kir21 confirm – mouse Kir2.1 channel blockers, retest, confirmation, cell-based, FluxOR thallium flux, duplicate; shares compounds with KCNQ2 enhance; Kir2.1-expressing cells, FluxOR thallium flux fluorescence; active compounds read low; Tl flux remaining, % of negative control (active compounds read low), % at 10 µM; actives 41% (n = 2,300);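 active = Primary-screen hit whose thallium flux fell at least 3 control SD below untreated wells in both duplicates, with normal baseline fluorescence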;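 also: 0% = blank wells without stimulus and 100% = stimulated no-compound controls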
HEK293 Tl flux – counter-screen for Kir2.1 inhibitors: effect in parental HEK293 cells; shares compounds with KCNQ2 enhance; FluxOR thallium flux fluorescence; 0% = unstimulated blank wells; actives 19% (n = 2,300); FluxOR signal as % of negative control (100 = no effect), % at 10 µM;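 active = dye signal at least 3 control SD above or below untreated wells in both duplicates, raw fluorescence within 3, either direction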;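 also: percent is based on the flux ratio of peak minus minimum fluorescence over baseline F0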
CHO-K1 Tl ctr – nonspecific thallium flux increase in parental CHO-K1, confirmation, counter-screen for KCNQ2 potentiator project, cell-based, FluxOR thallium flux, duplicate | shares compounds with KCNQ2 enhance | parental CHO-K1 cells, FluxOR thallium flux fluorescence; zero = vehicle mean+3SD, 100% = vehicle-minus-blank window | activity increase over 3SD of controls, % at 10 µM | actives 43% (n = 1,200) | AID 2282, 2010;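 active = signal rise of at least 3 SD above the untreated control mean, in both duplicate wells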;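 also: counter screen of KCNQ2 potentiator hits so any rise reflects channel-independent effects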
KCNQ1 sel pot – human KCNQ1 channel potentiation off-target, confirmation, selectivity assay for KCNQ2 potentiator project, cell-based, CHO, FluxOR thallium flux; CHO KCNQ1 stable, FluxOR thallium flux fluorescence; beyond 3SD, as % of vehicle-control signal; actives 28% (n = 1,200); activation over 3SD threshold, % at 10 µM; shares compounds with KCNQ2 enhance;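 active = fluorescence ratio rise of at least 3 SD of vehicle wells above their mean, in both replicate wells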;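 also: 0% = vehicle mean plus 3 SD and 100% = vehicle minus unstimulated blank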
Target sequence (P51787 whole entry, looked up): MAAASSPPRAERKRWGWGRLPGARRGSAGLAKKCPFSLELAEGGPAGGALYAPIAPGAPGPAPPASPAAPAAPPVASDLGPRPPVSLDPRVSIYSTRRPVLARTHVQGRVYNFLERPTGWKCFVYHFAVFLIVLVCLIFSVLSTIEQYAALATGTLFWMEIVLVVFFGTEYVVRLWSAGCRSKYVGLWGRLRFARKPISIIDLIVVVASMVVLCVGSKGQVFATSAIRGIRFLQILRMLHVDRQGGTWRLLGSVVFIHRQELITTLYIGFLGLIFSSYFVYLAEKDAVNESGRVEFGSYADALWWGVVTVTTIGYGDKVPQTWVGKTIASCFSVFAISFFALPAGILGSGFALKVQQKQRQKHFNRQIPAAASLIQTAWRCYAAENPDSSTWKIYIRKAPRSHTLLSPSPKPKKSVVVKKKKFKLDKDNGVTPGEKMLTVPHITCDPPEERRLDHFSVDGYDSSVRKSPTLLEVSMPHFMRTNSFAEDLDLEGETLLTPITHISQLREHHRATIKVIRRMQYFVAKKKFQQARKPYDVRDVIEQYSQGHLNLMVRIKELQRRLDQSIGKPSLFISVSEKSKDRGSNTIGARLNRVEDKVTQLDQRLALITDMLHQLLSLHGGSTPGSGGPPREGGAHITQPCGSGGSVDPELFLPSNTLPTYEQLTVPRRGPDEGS
KCNQ2 pot confirm – rat KCNQ2 channel potentiators, confirmation, cell-based, CHO, FluxOR thallium flux, duplicate; shares compounds with KCNQ2 enhance; CHO-KCNQ2 cells, FluxOR thallium flux fluorescence; potentiation, less the hit threshold, % at 10 µM; actives 68% (n = 1,200);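 active = fluorescence ratio rising 3 SD or more over the vehicle control mean in both replicates, plus primary screen hit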;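 also: peak minus minimum thallium fluorescence divided by baseline after K/Tl stimulus; 0% = vehicle mean plus 3 SD and 100% = vehicle minus unstimulated blank difference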
Kir21 spec – mouse Kir2.1 channel activation off-target, confirmation, selectivity assay for KCNQ2 potentiator project, cell-based, HEK293, FluxOR thallium flux | shares compounds with KCNQ2 enhance | HEK293 Kir2.1, FluxOR thallium flux fluorescence | activity over 3SD threshold, % at 10 µM | actives 2% (n = 1,200);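 active = fluorescence ratio rise of at least 3 SD above the vehicle-control mean, seen in both replicates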;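 also: 0% = vehicle mean plus 3 SD and 100% = vehicle minus no-stimulus blank window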
KCNQ2 W236L MoA – potentiators of retigabine-insensitive KCNQ2 W236L, mechanism study for KCNQ2 potentiator project, cell-based, rat KCNQ2 W236L, CHO, automated patch clamp; shares compounds with KCNQ2 enhance; automated patch clamp current; current increase over 3SD of negative controls (%), active compounds read high, % at 25 µM; actives 10% (n = 940); AID 2558, 2010;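 active = current increase at least 3 SD of the untreated controls above them in both duplicate recordings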
Starred values were filed as active, the others as inactive; i = inactive; · = not tested or not shown.

SMILES	KCNQ2 enhance	KCNQ2 inh	Kir21 confirm	HEK293 Tl flux	others
COc1ccccc1CNS(=O)(=O)c1cc(-c2cc(C)no2)ccc1C(C)C	·	i	·	·
O=C(CSc1ccc(F)cc1)NCCc1ccc(Cl)cc1	·	i	·	·
C/C(=N\NC(=O)c1cccc(Br)c1)c1ccccn1	7.7*	i	i	i	CHO-K1 Tl ctr=-19;KCNQ1 sel pot=-11;KCNQ2 pot confirm=-23;Kir21 spec=-36
COc1ccc(CNCc2ccc(OC)c3ccccc23)cc1	1.8	i	20%*	i
Cc1ccc(C2(C)NC(=O)N(CC(=O)Nc3ccccc3N3CCCC3)C2=O)cc1 (stereo not given)	1.1	i	·	·
CC(C)Oc1ccc(C(CCN)C2CCCCC2)cc1 (stereo not given)	·	i	44%*	65%*
CCOc1ccc(C(=O)C(C)OC(=O)c2nc(Cl)ccc2Cl)cc1 (stereo not given)	·	i	·	·
CCC[C@H](CN[C@@H](CNC)[C@H](C)CC)NCCc1cc(C(F)(F)F)cc(C(F)(F)F)c1	·	i	·	·
CC(C)c1nnc(SCC(=O)NCCC2=CCCCC2)n1N	5.9*	i	i	i	CHO-K1 Tl ctr=-17;KCNQ1 sel pot=2.2*;KCNQ2 pot confirm=24*;Kir21 spec=-21;KCNQ2 W236L MoA=2.6%*
C#CCOc1ccc2c3c(c(=O)oc2c1)CCCC3	·	i	·	·
COc1ccccc1CN1CCNC(=O)C1CC(=O)NCc1cn(C)nc1C (stereo not given)	0.01	i	·	·
O=C(C/C=N/OCc1c(Cl)cccc1Cl)c1cnc(-c2ccccc2)s1	·	i	·	·
Cc1cccc(NC(=S)NC(=O)c2ccc(Br)o2)c1C	8.4*	i	i	148%*	CHO-K1 Tl ctr=47*;KCNQ1 sel pot=-1;KCNQ2 pot confirm=28*;Kir21 spec=-21;KCNQ2 W236L MoA=i
CCc1ccc(NC(=O)C(=O)NCc2ccccn2)cc1	1.1	i	·	·
O=C(/C=C/c1ccc(OCc2ccccc2)c(OCc2ccccc2)c1)c1cccnc1	·	i	·	·
CCCCCCC/C(C)=N/NC(=O)CC(=O)NCCc1ccccc1	5.6*	i	i	i	CHO-K1 Tl ctr=7.3*;KCNQ1 sel pot=-16;KCNQ2 pot confirm=-24;Kir21 spec=-36
COc1cccc(NC(=O)CN(C)C(=O)c2ccc(-c3ccc(Cl)cc3)o2)c1	·	i	·	·
CCCCCCn1c(C)nc2c(c1=O)c1nc3ccccc3nc1n2/N=C/c1ccco1	·	i	·	·
COc1cc(OC)cc(-c2nnc(Nc3nc4c(F)cccc4s3)o2)c1	3.3	i	·	·
CCn1c(SCC(=O)OC)nnc1-c1c[nH]c2ccccc12	·	i	·	·
CN(C(=O)COC(=O)c1cc(S(=O)(=O)N2CCOCC2)ccc1Cl)C1CCS(=O)(=O)C1 (stereo not given)	0.98	i	·	·
COc1cc2c(cc1NC(=O)CSc1nnc(Cc3cccs3)n1Cc1ccco1)oc1ccccc12	·	i	·	·
CCCCOc1ccc(Br)cc1CSC(=N)N	0.15	i	20%*	i
CCN(CC)C(=O)c1cc2c(=O)n3ccccc3nc2s1	0.76	i	·	·
CC(=O)Nc1ccc(NC(=O)C(C)OC(=O)C2CCN(S(=O)(=O)c3ccc4c(c3)OCCO4)CC2)cc1 (stereo not given)	·	i	·	·
SMILES	KCNQ2 enhance	KCNQ2 inh	Kir21 confirm	HEK293 Tl flux	others
NC(=O)CSc1nnc(-c2ccccn2)n1Cc1ccco1	·	i	·	·
CC1CCN(C(=O)C(=O)Nc2sc3c(c2C(N)=O)CC(C)(C)OC3)CC1	3.2	i	·	·
FC(F)(F)c1cccnc1Oc1ccc(C2=NCCS2)cc1	5.4*	i	i	i	CHO-K1 Tl ctr=-34;KCNQ1 sel pot=30*;KCNQ2 pot confirm=13*;Kir21 spec=-21;KCNQ2 W236L MoA=i
Cc1ccc(-c2nc(-c3ccncc3)no2)cc1	0.06	i	·	·
COc1ccc(-c2cn(CCC(=O)NCc3ccc(C)cc3)c(CCN)n2)cc1	0.13	i	·	·
CCc1cc(-c2n[nH]c(C)c2-c2nc(C)cs2)c(O)cc1OC	2.6	i	37%*	i
CCCCC#Cc1ccccc1CC(=O)Nc1ccccc1	7.1*	i	i	i	CHO-K1 Tl ctr=99*;KCNQ1 sel pot=-6;KCNQ2 pot confirm=9.6*;Kir21 spec=-37;KCNQ2 W236L MoA=i
CC(C)COCc1ccc(O)c2ncccc12	7.7*	i	i	i	CHO-K1 Tl ctr=-27;KCNQ1 sel pot=11*;KCNQ2 pot confirm=51*;Kir21 spec=-37;KCNQ2 W236L MoA=i
CCC(=O)NC(=S)Nc1ccc(NC(=O)COc2ccc(Cl)c(C)c2)cc1	0.07	i	·	·
Cc1ccccc1NC(=O)C(C)c1cccc(C(=O)c2ccccc2)c1 (stereo not given)	5.3	i	i	i	CHO-K1 Tl ctr=117*;KCNQ1 sel pot=13*;KCNQ2 pot confirm=16*;Kir21 spec=-29;KCNQ2 W236L MoA=i
COc1ccc2c(c1)CCCN2C(N)=O	·	i	·	·
C/C(=N/NS(=O)(=O)c1ccccc1)c1ccc(NC(=O)C2CC2)cc1	0.44	i	·	·
COc1ccccc1OCCNC(=O)c1c(-c2ccccc2Cl)noc1C	·	i	·	·
COc1ccc(NC(=O)C(=O)NNC(=O)COc2ccc(OC)cc2)cc1	1.8	i	·	·
Nc1ccc(C(=O)Nc2ccccc2C(=O)O)cc1	0.33	i	·	·
Cc1onc(-c2c(Cl)cccc2Cl)c1C(=O)N1CCOCC1	0.75	i	·	·
Cc1ccc(S(=O)(=O)Nc2c(Cl)c(Cl)c(O)c3ccccc23)cc1	6.4*	i	i	i	CHO-K1 Tl ctr=-9;KCNQ1 sel pot=68*;KCNQ2 pot confirm=-11;Kir21 spec=-45;KCNQ2 W236L MoA=i
COc1ccc(/C=N/NC(=O)c2ccccc2O)cc1Cn1nnc2ccccc21	0.34	i	·	·
COc1cccc(C(=O)Nc2ccncc2)c1OC	7.2*	i	i	i	CHO-K1 Tl ctr=-3;KCNQ1 sel pot=-17;KCNQ2 pot confirm=-15;Kir21 spec=-42
CC(CCc1ccccc1)NC(=O)C(Cc1ccccc1)NC(N)=O (stereo not given)	·	i	·	·
CC(C)c1ccc(NC(=O)C2CC2c2ccccc2)cc1 (stereo not given)	17*	i	i	i	CHO-K1 Tl ctr=20*;KCNQ1 sel pot=-9;KCNQ2 pot confirm=28*;Kir21 spec=-24;KCNQ2 W236L MoA=i
